{
  "source": "paper PMC5540273",
  "about": "(PLoS ONE, 2017);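 note: KINOMEscan kinase panel screen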",
  "data": [
    {"system": "CDK4-cyclinD3", "conditions": "concentration: 1 μM,replicates: in singlicate; n = 1", "units": {"%Inh": "%"}, "values": [
      {"smiles": "Cc1n[nH]c2ccc(-c3cc(OC[C@@H](N)Cc4ccccc4)cnc3-c3ccoc3)cc12.O=C(O)C(F)(F)F.O=C(O)C(F)(F)F", "note": "[GSK507358]", "%Inh": 0},
      {"smiles": "CC(C)Nc1cc(-c2ccc3c(N)n[nH]c3c2)nc(N)n1", "note": "[GSK2221681]", "%Inh": 0},
      {"smiles": "CNC(=O)c1ccccc1Sc1ccc2c(/C=C/c3ccccn3)n[nH]c2c1", "%Inh": 0},
      {"smiles": "Cl.Cl.NC[C@H](Cc1ccc(C(F)(F)F)cc1)NC(=O)c1cc(Br)c(-c2ccnc3[nH]ccc23)s1", "note": "[GSK1487252]", "%Inh": 2},
      {"smiles": "Cl.Cl.Nc1nc(-c2ccc3c(N)n[nH]c3c2)cc(N2CCCC(NC(=O)c3ccccc3)C2)n1", "note": "(stereo not drawn) [GSK2286775]", "%Inh": 19},
      {"smiles": "O=C(NCCCN1CCOC1=O)c1cnc(NCc2cc(Cl)ccc2Cl)nc1NC1CCCC1", "%Inh": 0},
      {"smiles": "CN(C)CC(O)COc1ccc(Nc2nccc(-c3cnn4nc(N5CCOCC5)ccc34)n2)cc1", "note": "(stereo not drawn) [GW767488]", "%Inh": 98.3},
      {"smiles": "Cc1ccc(-n2nc(C(C)(C)C)cc2NC(=O)Nc2ccc(OCCN3CCOCC3)c3ccccc23)cc1", "note": "[GW839464]", "%Inh": 0},
      {"smiles": "Cc1cc(C(=O)Nc2ccc(Oc3ccc4nc(NC(=O)C5CC5)cn4n3)cc2)nn1-c1ccccc1", "%Inh": 0},
      {"smiles": "C=CC(=O)Nc1cc2c(Nc3ccc(F)c(Cl)c3)ncnc2cc1OCCCN1CCOCC1", "note": "[GW781483]", "%Inh": 11},
      {"smiles": "Cc1cc2cn[nH]c2cc1-c1cccc2c(N)c(C(N)=O)nnc12", "%Inh": 35},
      {"smiles": "C[C@@H]1CCN(C(=O)CC#N)C[C@@H]1N(C)c1ncnc2[nH]ccc12", "%Inh": 6},
      {"smiles": "CC(C)N1C(=O)Cc2cc(Nc3ncc(C(F)(F)F)c(NCc4cccc(S(C)(=O)=O)c4)n3)ccc21", "%Inh": 0},
      {"smiles": "C[C@H]1Oc2cc(cnc2N)-c2c(nn(C)c2C#N)CN(C)C(=O)c2ccc(F)cc21", "%Inh": 0},
      {"smiles": "Cc1occc1-c1nc(N)c(OC[C@@H](N)Cc2c[nH]c3ccccc23)cc1-c1cc2c(C)n[nH]c2cn1", "note": "[GSK1660450]", "%Inh": 0},
      {"smiles": "Cc1ccc2c(-c3ccncc3)c(-c3ccc(F)cc3)nn2c1.Cl", "note": "[GW461484]", "%Inh": 0},
      {"smiles": "CCN(CC)CCCCNc1ncc2cc(-c3c(Cl)cccc3Cl)c(NC(=O)NC(C)(C)C)nc2n1", "%Inh": 0},
      {"smiles": "CCN(CC)CCOc1ccc(Nc2ncc3cc(-c4c(Cl)cccc4Cl)c(=O)n(C)c3n2)cc1", "note": "[SB-601273]", "%Inh": 48},
      {"smiles": "NC(=O)c1cc(-c2ccccc2)cc2c(C3CCNCC3)c[nH]c12", "note": "[GSK301362]", "%Inh": 3},
      {"smiles": "CCn1c(-c2nonc2N)nc2c(C#CC(C)(C)O)nc(OCCN)cc21.Cl.Cl", "note": "[GSK902056]", "%Inh": 0},
      {"smiles": "O=C(NCCNc1ccnc(NCc2ccc(F)cc2)n1)c1cc2ccccc2s1", "note": "[GSK1379944]", "%Inh": 11},
      {"smiles": "Cl.Oc1cc(-c2nc(-c3ccccc3)[nH]c2-c2ccncc2)ccc1Cl", "note": "[SB-386023]", "%Inh": 0},
      {"smiles": "COc1ccc(C[C@@H](CN)NC(=O)c2cc(Br)c(-c3ccnc4[nH]ccc34)s2)cc1.Cl.Cl", "note": "[GSK1389063]", "%Inh": 28},
      {"smiles": "Cl.Cl.NC[C@H](CC1CCCCC1)NC(=O)c1cc(Br)c(-c2ccnc3[nH]ccc23)s1", "note": "[GSK1581427]", "%Inh": 6},
      {"smiles": "CN(C)CCOc1ccc(-c2cc(-c3c[nH]nc3-c3ccccn3)ccn2)cc1", "note": "[GW835314]", "%Inh": 17},
      {"smiles": "C[C@@H](Oc1cc(-c2cnn(C3CCNCC3)c2)cnc1N)c1c(Cl)ccc(F)c1Cl", "%Inh": 0},
      {"smiles": "Nc1nc(Nc2ccccc2)cc(-c2ccc3c(N)n[nH]c3c2)n1", "note": "[GSK2225749]", "%Inh": 0}
    ]}
  ]
}
